This note sets out measurements from PubChem BioAssay (NCI).

Structures are written as SMILES. The panel holds about 83,000 compounds, 20% with a hit somewhere; the sample as a whole holds those more often.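 Assay: single dose, 48 h. Readout: percent growth (0 = no net growth; negative = cell death). Active: <10.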 Unmarked numbers belong to inactive results. Calls of active or inactive are those of the source.

Some test systems named below: SK-MEL-2 melanoma; EKVX NSCLC; SN12C renal; UO-31 renal; TK-10 renal; ACHN renal; CAKI-1 renal; A498 renal; CCRF-CEM leukemia; MOLT-4 leukemia; SR leukemia; RPMI-8226 leukemia; OVCAR-8 ovarian; OVCAR-5 ovarian; OVCAR-4 ovarian; SK-OV-3 ovarian; IGROV1 ovarian; OVCAR-3 ovarian; HS 578T breast; NCI/ADR-RES ovarian.
What all share (experiment): NCI-60 one-dose screen, 48 h (100 = growth as untreated, 0 = no growth, -100 = all killed)
Holding throughout (settings): 10 µM unless noted

Turning to `N=C(N)c1ccc(-c2ccc(-c3cc(Cl)cc(Cl)c3)s2)nc1`, the growth with SK-MEL-2 melanoma is 109%; in the assay on EKVX NSCLC, 94.5%; with SN12C renal it was 83%; in the assay on UO-31 renal, 90.6%; in the assay with TK-10 renal it was 115%; in the assay on ACHN renal, 74.8%. In addition, the growth in the assay with CAKI-1 renal is 30.9%; with A498 renal, 91.6%; in the assay with CCRF-CEM leukemia, 21.7%; in the assay on MOLT-4 leukemia, 2.78% (active); with SR leukemia, 8.46% (active); in the assay with RPMI-8226 leukemia, 8.67% (active). Besides, the growth in the assay on OVCAR-8 ovarian was -17.5% (active); in the assay on OVCAR-5 ovarian, 93.9%; in the assay on OVCAR-4 ovarian it was 59.1%; in the assay on SK-OV-3 ovarian, 84.1%; in the assay with IGROV1 ovarian, 46.7%; in the assay with OVCAR-3 ovarian, 19.8%. The results for the growth in the assay on HS 578T breast and in the assay with NCI/ADR-RES ovarian were 94% and 91.4%, respectively.
On to `Nc1nc(N)c2c(n1)NC(c1cccc(Nc3ccnc4cc(C(F)(F)F)ccc34)c1)CC(c1ccccc1)=N2` (stereo not given), for which the growth in the assay on SK-MEL-2 melanoma is 35.1%; with EKVX NSCLC, 51.5%; in the assay with SN12C renal it was 65.4%; in the assay with UO-31 renal, 62.6%; in the assay with TK-10 renal it was 83.1%; with ACHN renal, 75.8%. Besides, the growth with CAKI-1 renal was 42.7%; in the assay with A498 renal it was 77.8%; with CCRF-CEM leukemia it was 32.4%; in the assay on MOLT-4 leukemia, 6.47% (active); in the assay with SR leukemia, 4.11% (active); with RPMI-8226 leukemia, 9.67% (active). In addition, the growth is 63% in the assay with OVCAR-8 ovarian; 113% with OVCAR-5 ovarian; 57.8% in the assay on OVCAR-4 ovarian; 65.3% with SK-OV-3 ovarian; 59.4% with IGROV1 ovarian; 45.3% in the assay with OVCAR-3 ovarian. The growth in the assay with HS 578T breast was 53.7%; in the assay with NCI/ADR-RES ovarian, 70.2%.
`Cc1ccc2c(-c3nnc(N)s3)cc(=O)oc2c1C`: the growth in the assay on SK-MEL-2 melanoma was 110%; with EKVX NSCLC, 97.3%; with SN12C renal it was 99.8%; in the assay with UO-31 renal, 80.2%; in the assay with TK-10 renal it was 102%; with ACHN renal, 103%. The growth in the assay on CAKI-1 renal was 94.1%; in the assay on A498 renal it was 85.1%; in the assay with CCRF-CEM leukemia, 39.2%; with MOLT-4 leukemia, 102%; in the assay on SR leukemia it was 110%; in the assay on RPMI-8226 leukemia, 91.2%. Also, the growth was 96.1% with OVCAR-8 ovarian; 114% in the assay with OVCAR-5 ovarian; 100% in the assay on OVCAR-4 ovarian; 109% in the assay with SK-OV-3 ovarian; 98.5% in the assay on IGROV1 ovarian; 110% in the assay on OVCAR-3 ovarian. The figures for the growth with HS 578T breast and in the assay with NCI/ADR-RES ovarian were 95.6% and 102%, respectively.
As for `c1ccc(CCNc2c3ccccc3nc3ccccc23)cc1`, the growth is 86.3% in the assay with SK-MEL-2 melanoma; 36.3% in the assay with EKVX NSCLC; 33.1% with SN12C renal; 24.2% in the assay on UO-31 renal; 53.2% in the assay on TK-10 renal; 21.6% in the assay on ACHN renal. Also, the growth was 30.3% in the assay with CAKI-1 renal; -5.19% (active) with A498 renal; 53.3% in the assay on CCRF-CEM leukemia; 24.6% with MOLT-4 leukemia; 20.9% in the assay on SR leukemia; 19.5% with RPMI-8226 leukemia. The growth is 38.3% in the assay on OVCAR-8 ovarian; 53.4% with OVCAR-5 ovarian; 35% in the assay with OVCAR-4 ovarian; 62.6% in the assay with SK-OV-3 ovarian; 28% in the assay on IGROV1 ovarian; 71% with OVCAR-3 ovarian. In addition, the results for the growth in the assay on HS 578T breast and in the assay with NCI/ADR-RES ovarian were 73.3% and 33.5%, respectively.
For the molecule `COc1ccc(C[n+]2c3ccccc3n3c4ccc(N)cc4ccc32)c(OC)c1OC`, the growth is 44% with SK-MEL-2 melanoma; 49.3% in the assay with EKVX NSCLC; 6.42% (active) in the assay on SN12C renal; 88.7% in the assay with UO-31 renal; 78.2% in the assay on TK-10 renal; 101% in the assay on ACHN renal. Also, the growth is 96.6% with CAKI-1 renal; 81.3% with A498 renal; 40.4% in the assay with CCRF-CEM leukemia; 67.9% in the assay with MOLT-4 leukemia; 41.2% in the assay with SR leukemia; 15.1% with RPMI-8226 leukemia. The growth is 46.8% with OVCAR-8 ovarian; 99.6% in the assay on OVCAR-5 ovarian; 55.5% in the assay with OVCAR-4 ovarian; 70% in the assay with SK-OV-3 ovarian; 73.9% with IGROV1 ovarian; 50.9% with OVCAR-3 ovarian. In addition, the growth in the assay with HS 578T breast is 43.5%; with NCI/ADR-RES ovarian it was 103%.
For the molecule `COc1ccc(N2CCN(C(=O)c3sc4nc(C)c(Br)c(C)c4c3N)CC2)cc1`, the growth with SK-MEL-2 melanoma is 85.1%; with EKVX NSCLC, 79.9%; with SN12C renal, 95.9%; with UO-31 renal, 59.4%; with TK-10 renal, 115%; in the assay with ACHN renal, 92.6%. For the same molecule, the growth is 82.6% with CAKI-1 renal; 103% with A498 renal; 97.8% in the assay on CCRF-CEM leukemia; 93% in the assay with MOLT-4 leukemia; 97.4% in the assay with SR leukemia; 98.5% in the assay on RPMI-8226 leukemia. In addition, the growth in the assay with OVCAR-8 ovarian was 97.6%; with OVCAR-5 ovarian it was 90.5%; in the assay on OVCAR-4 ovarian it was 90.6%; in the assay on SK-OV-3 ovarian, 90.1%; in the assay with IGROV1 ovarian, 91.2%; in the assay on OVCAR-3 ovarian, 98.3%. Besides, the growth with HS 578T breast was 92.8%; with NCI/ADR-RES ovarian, 101%.
